# Experimental data published in PubChem BioAssay (NCI).
# The panel holds about 83,000 compounds, 20% with a hit somewhere; the sample as a whole holds those more often.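 96-well plates, one dose, 48 hours. Percent growth reported; active if below 10.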 A number with no mark means an inactive call. Activity calls are given as the source filed them.
# Test system: U251 CNS
# Experiment: NCI-60 one-dose screen, 48 h (100 = growth as untreated, 0 = no growth, -100 = all killed)
# Details: 10 µM unless noted
# Experimental: Growth inhibition of the U251 human tumor cell line is measured as a screen for anti-cancer activity. Cells are grown in 96 well plates and exposed to the test compound for 48 hours. Compounds are tested at a single concentration, which is 10^-5 M for most compounds. The reported endpoint is percent growth (GI% or GIPRCNT), where numbers from 0 - 100% represent growth inhibition, and numbers from -100% - 0 represent cell death. For example, a value of 40 represents 60% growth inhibition. A value of 0 means no net growth occurred over the course of the experiment. A value of -40 indicates 40% of cells at the beginning of the experiment died by the end of the experiment. A value of -100 means all cells are dead at the end of the experiment.
# NCI-60 Human Tumor Cell Lines Screen was performed using the standard one-dose NCI protocol, which is described in more detail at https://dtp.cancer.gov/discovery_development/nci-60/default.htm.
# Compounds with GIPRCNT values below 10 were considered active. Activity score was based on GIPRCNT using the following formula: […]
# Score is 0 for GIPRCNT values of 100 or above, 50 for GIPRCNT values of 0, and 100 for GIPRCNT values of -100.
row,SMILES,growth
1,CNCCn1c(=O)c2cc(OC)c(OC)cc2c2ccc3cc4c(cc3c21)OCO4,5.74% (active)
2,O=C(Nc1cccc(C(=O)N2CCc3ccc(Cl)cc32)c1)c1ccco1,36.7%
3,CN(C)c1ccc(C2C(C#N)=C(/N=C/c3ccccc3)Oc3c2ccc2ccccc32)cc1 (stereo not given),74.8%
4,CCCC/C=N/NC(=S)NCc1ccccc1,97.1%
5,CCN1C(=O)/C(=C/C(=O)OC)S/C1=N\NC(=O)c1cc2ccc1/C=C\c1ccc(cc1)/C=C\2,84.4%
6,COc1ccc(/C=C/c2nc(Nc3ccc(S(=O)(=O)Nc4cc(C)on4)cc3)c3ccccc3n2)cc1,74.5%
7,O=C(CNCCN1CCOCC1)N1c2cccc3cccc(c23)N(C(=O)CNCCN2CCOCC2)C1c1cn(-c2ccccc2)nc1-c1cccc([N+](=O)[O-])c1,55.2%
8,CC(C)(C)CC(C)(C)n1nnnc1C(NC12CC3CC(CC(C3)C1)C2)c1ccccc1 (stereo not given),89.4%
9,C=C(C)[C@@H]1CC[C@]2(C(=O)N[C@H](CO)Cc3ccccc3)CC[C@]3(C)[C@H](CC[C@@H]4[C@@]5(C)CCCNC(C)(C)[C@@H]5CC[C@]43C)[C@@H]12,-89.7% (active)
10,COc1ccc(C(=O)C2C(C#N)C(C#N)C3C=Cc4ccccc4N32)cc1 (stereo not given),34.6%
11,COc1cc(NC(=O)CSc2nc3ccc(C)cc3c(=O)n2Cc2ccccc2)cc(OC)c1OC,57.6%
12,CCNc1nc2cc(Nc3ccnc4cc(Cl)ccc34)ccc2o1,74.4%
13,COc1cc2c(c(O)c1Br)C(=O)c1c(O)cc(C[C@H](C)O)cc1[C@H]2[C@H]1c2cc(C[C@H](C)O)cc(O)c2C(=O)c2c1cc(OC)c(Br)c2O,10.3%
14,Cn1c2ccccc2c2c3c(c4c5ccccc5n(C)c4c21)C(=O)OC3,104%
15,CCc1ccc(-c2cn3ccnc3c(-c3ccc4ncn(Cc5ccccc5)c4c3)n2)cc1,53.9%
16,N#C/C(=C\c1ccc([N+](=O)[O-])s1)c1nc2cc(Br)ccc2s1,-20.5% (active)
17,CN1CCN(C(=O)[C@]23CCC(C)(C)C[C@H]2C2=CC[C@@H]4[C@@]5(C)C/C(=C/c6ccncc6)C(=O)C(C)(C)[C@@H]5CC[C@@]4(C)[C@]2(C)CC3)CC1,44.8%
18,O=S(=O)(NCCNc1nccc(-c2c(-c3cccc(F)c3)nc3sccn23)n1)c1ccc(Br)cc1,53.4%
19,CCN(c1ccccc1)S(=O)(=O)c1cc([N+](=O)[O-])ccc1Cl,59.2%
20,CCOC(=O)/C(C#N)=C1/NNC(=Nc2cccnc2)S1,94.1%

row,SMILES,growth
1,c1ccc2cc(Cn3c(-c4cccc5ccccc45)[n+](Cc4ccc5ccccc5c4)c4c5ccccc5c5ccccc5c43)ccc2c1,-91.1% (active)
2,COc1ccccc1NC(=O)C1CC(c2ccc(F)cc2)=NO1 (stereo not given),96.3%
3,O=[N+]([O-])c1ccc(N=Nc2cc(S(=O)(=O)O)c3cccc(S(=O)(=O)O)c3c2O)cc1,104%
4,C=C1C(=O)O[C@H]2[C@H]1CC/C(COC(=O)NCC(C)c1ccc(CC(C)C)cc1)=C\CC[C@@]1(C)O[C@@H]21 (stereo not given in full),-22.3% (active)
5,COc1ccc(C(=O)c2nc3ccccc3n2CC(=O)c2ccc(Cl)cc2)cc1,22.7%
6,CCOC(=O)Oc1c(OC)cc(C(=O)c2ccc(OC)c(OC(=O)CCl)c2OC)cc1OC,19%
7,OCc1cnccc1NCCCOc1ccccc1,98.2%
8,COc1cc(/C=C/c2cc(O)c(C(C)=O)c(O)c2)cc2c1O[C@]1(C)CC[C@@H](O)C(C)(C)[C@H]1C2,36.1%
9,O=C1c2cccc3c(-c4ccc5c(c4)ncn5C4CCCCC4)ccc(c23)C(=O)N1CCO,93.2%
10,COc1ccc2c(c1)C(=O)CC(c1ccccc1OC)O2 (stereo not given),98.4%
11,Cc1c(C)c([N+](=O)[O-])c(C)c([N+](=O)[O-])c1C,100%
12,Cc1ccc(-n2c3c(c(-c4ccccc4)c2-c2ccccc2)C2=NCCN2C=N3)cc1,92%
13,COc1cccc(-c2nc3occn3c2-c2ccnc(NCCNS(=O)(=O)c3ccc(C(F)(F)F)cc3)n2)c1,101%
14,COc1cc(/C=C\C(=O)O)ccc1OCc1ccccc1,84.9%
15,COc1cc(/C(C)=C(\c2ccc(Cl)cc2)c2ccc(OCCN(C)C)cc2)ccc1F,44.3%
16,O=C1NN(C(=O)c2ccccc2)C(c2ccc(Cl)c(Cl)c2)=C/C1=C\c1ccc([N+](=O)[O-])cc1,69.7%
17,COc1ccc(C(=O)c2cc(C)c(OC)c(C)c2)c(OC)c1NC(C)=O,21.4%
18,COc1ccc2[nH]c(O)c(/C=c3/cc4c(c(-c5ccc(F)cc5)n3)=Nc3ccccc3-4)c2c1,66.3%
19,O=C1c2ccc3c4c(ccc(c24)C(=O)N1CCCNCc1ccccc1F)C(=O)N(CCCNCc1ccccc1F)C3=O,-85.6% (active)
20,COc1ccccc1NS(=O)(=O)c1cccc(C(=O)Nc2ccc(Br)cc2)c1,62%
